Results reported in ChEMBL document CHEMBL3988442, “University of Dundee, Small-Polar-MMV Screening Library” (2021).
In all, about 48,000 compounds went through this assay and about 13,000 (27%) showed an effect of 50% or more. The list shows a part of the results.

test system: Wolbachia pipientis; assay: Anti-Wolbachia Cell-Based Screen; format: functional; set-up: scale not given: in the data most compounds retested in dose-response had high values; details: 5 µM

Row | Structure (SMILES) | Percent Effect [%]
1 | CCOCC1CN(C(=O)N(C)C)Cc2nnn(CC3CC3)c21 (stereo not given) | -7.85
2 | CN(C)C(=O)N1CCC2(CC1)COCCN(c1ncccn1)C2 | 89.78
3 | CCCNC(=O)c1cnc(N(C)C)nc1COC | 7.705
4 | CCN1CC(C(=O)NCCCc2nc(C)c(C)s2)CC1=O (stereo not given) | -10.95
5 | Cc1[nH]c(=O)[nH]c(=O)c1CC(=O)N1CCC(Oc2ccc(F)cc2)CC1 | -20.3
6 | CN(Cc1cc(Cl)cc2cccnc12)CC1CCN(CCO)CC1 | -4.482
7 | c1cnn(CC2CCCN2Cc2nc(C3CC3)no2)c1 (stereo not given) | 112.2
8 | CCCS(=O)(=O)C(C)C(=O)Nc1ccc2oc(C3CC3)nc2c1 (stereo not given) | 3.211
9 | Cc1nc(CN2CCC3(CCN(c4ncc(F)cn4)C3)C2=O)cs1.O=C(O)C(F)(F)F (stereo not given) | -4.043
10 | CC1(C)CN(C(=O)c2cnc(CN3CCCC3)s2)CC[C@]1(C)O | -20.27
11 | CC(C)NC(=O)C1c2c(ncn2C(C)C)CCN1Cc1ccccc1.O=C(O)C(F)(F)F (stereo not given) | -4.449
12 | COc1ccccc1S(=O)(=O)N1CCC2(CC1)OCCCC2O (stereo not given) | 6.351
13 | COc1cccc2c1OCC(C(=O)NCCCn1nc(C)c(Cl)c1C)C2 (stereo not given) | -39.79
14 | Cc1ccccc1C(CC(=O)NCC(N)=O)c1ccccc1 (stereo not given) | -4.865
15 | Cc1oc(C)c(C(=O)N2CCN(Cc3cscn3)CC2)c1C | 159.3
16 | Cc1nc(C(C)(C)NCc2nnc(C(C)C)o2)sc1C | -6.227
17 | COc1ccc(Br)cc1CCC(=O)N1CCCC(O)C1 (stereo not given) | -4.291
18 | Cc1cc(-c2nn(C)c(Cl)c2CN2CCOCC(O)C2)no1 (stereo not given) | 7.686
19 | COc1cc(NC(=O)N(C)CCC2CC2)ncn1 | 6.653
20 | Cc1nn(C)c(Cl)c1C1CCCN1CCc1ccccn1 (stereo not given) | 5.429
21 | CCOc1cc(/C=C/c2ncc(C(=O)O)s2)cc(Br)c1O | 111.7
22 | Cc1nc(N2C[C@@H](CN3CCCN(C)CC3)[C@@H](CO)C2)c2sccc2n1 | 6.466
23 | O=C(NCc1ccco1)[C@H]1C[C@H]2OCC[C@H]2N(C(=O)c2ccncc2)C1.O=C(O)C(F)(F)F | -2.028

Row | Structure (SMILES) | Percent Effect [%]
24 | Cc1nn(C)c(N2CCOCC2)c1CNC(C)c1ccco1 (stereo not given) | -14.65
25 | CN(C)CCN1C[C@@H]2CN(c3ccccc3)C[C@@H]2C1=O.O=C(O)C(F)(F)F | 89.24
26 | COc1ccc(CCCC(=O)N2CCCC(n3cncn3)C2)cc1 (stereo not given) | -28.74
27 | Cc1oncc1C(=O)N1C[C@H]2CCCC(N(C)Cc3cccs3)[C@H]2C1.O=C(O)C(F)(F)F (stereo not given in full) | 13.96
28 | Cc1ncc(-c2ccnc(NC3CC3)n2)c(-c2cccnc2)n1 | 88.62
29 | Cc1ncccc1C(=O)Nc1ccc2ccn(CCN(C)C)c2c1 | -6.665
30 | Cc1nccn1CCC1CCN(c2ccncn2)CC1 | -24.71
31 | CCCN1CCN(C(=O)c2ccc(Cn3cc(Br)cn3)cc2)CC1 | -5.49
32 | Cc1ccsc1C(=O)NCCCn1nc2ccccn2c1=O | -12.31
33 | O=S1(=O)C[C@@H]2[C@H](C1)N(Cc1cc(F)cc(Cl)c1)CCN2CCO | 3.698
34 | Fc1cnc(N2CCO[C@H]3[C@H](OCCN4CCCC4)CC[C@@H]32)nc1.O=C(O)C(F)(F)F | 101.9
35 | Cc1ccc(NC(=O)N2CCN(C(=O)CC3CCCC3)CC2)s1 | -2.154
36 | CCOc1ccc(CN2CC[C@](C)(O)C(C)(C)C2)cn1 | -8.073
37 | CCn1cnnc1CCNC(=O)c1ccc(Br)cc1F | -14.54
38 | Cc1[nH]ccc1C(=O)N1CCOCC12CCCC2 | 102.2
39 | NC(=O)CC1CCCCN1C(=O)Cc1cccc(Br)c1 (stereo not given) | -22.53
40 | CC(C)c1n[nH]c(C2CN(C(=O)c3cccc4cn[nH]c34)CCO2)n1 (stereo not given) | 2.376
41 | Cc1ccc(C(=O)NCC(O)CN2CCCC2=O)c(C)c1 (stereo not given) | -3.657
42 | COc1cccc(CN2C[C@@H](F)[C@@H](OCc3nc4cnccc4[nH]3)C2)c1 | -9.076
43 | CCc1cnc(N2C[C@H]3CN(Cc4csc(C)n4)C(=O)[C@H]3C2)nc1.O=C(O)C(F)(F)F | -9.51
44 | O=C1NCCN(C(=O)CCN2CCCO2)C1c1cccc(F)c1 (stereo not given) | -39.77
45 | Cc1cnc(C(=O)N2CCCC(Cn3cc(C4CC4)nn3)C2)cn1 (stereo not given) | 1.892
46 | COc1cnc(C2(O)CCN(C(=O)c3scnc3C)CC2)c(OC)n1 | 77.74

Row | Structure (SMILES) | Percent Effect [%]
47 | COCCNC(=O)C(C)n1nc(-c2ccco2)cc(N)c1=O (stereo not given) | 94.6
48 | CCc1ccc2nc(NCC(O)CO)cc(C)c2c1 (stereo not given) | -9.237
49 | c1cnc2c(C3CCN(Cc4ccsc4)CC3)n[nH]c2n1 | -13.91
50 | CCCc1cc(N2CCC(NCC3(O)CCN(C)CC3)CC2)nc(C)n1 | -6.496
51 | CN1CCC(C(=O)NCCC2CN(c3cnn(C)c(=O)c3)CCO2)CC1 (stereo not given) | 98.07
52 | Cl.NCCNS(=O)(=O)Cc1ccc(Br)cc1 | -57.57
53 | CCc1nc2n(n1)CC(NCc1cnn(Cc3ccccc3)c1)CC2 (stereo not given) | 87.86
54 | CCCN(CC(=O)N(C)C)C(=O)c1ccc(-c2nc(C)cs2)cc1 | 106.6
55 | Cn1ccnc1CN1CCCN(C(=O)c2ccc3c(c2)COC3)CC1 | -4.984
56 | O=C(CC1CC1)N1CCCC2(CCC(=O)N2CC2CC2)CC1 (stereo not given) | 113.9
57 | Cc1nc(N2CCCC2)nc2c1CN(C(=O)c1ccco1)CC2 | 4.912
58 | O=C1CC2(CCN(C(=O)c3ccncc3)CC2)Oc2c(Cl)cc(Cl)cc21 | 113.6
59 | CCCC(C)NCc1cccnc1N1CCN(c2ccccn2)CC1 (stereo not given) | 8.499
60 | CCNC(c1cccnc1)c1cc(C)cc(C)c1 (stereo not given) | 1.12
61 | CC(C)OC(=O)N1CCCC(c2nccn2Cc2ccncc2)C1 (stereo not given) | -3.54
62 | CN(C)Cc1nc(-n2cnc(C(=O)NC3CCCC3)c2)n2ccccc12 | 115.9
63 | Cn1cc(CN2CCc3onc(C(=O)N4CCCC4)c3C2)cn1.O=C(O)C(F)(F)F | 123
64 | CC(C)NC(=O)CN1CCN(CC2CCOc3ccccc3C2)CC1 (stereo not given) | -2.637
65 | CC(C)COCC1CN(C(=O)c2cscn2)Cc2ncn(C)c21.O=C(O)C(F)(F)F (stereo not given) | 123.8
66 | Cc1cccc(S(=O)(=O)N2Cc3nccn3CC(CN(C)C)C2)c1 (stereo not given) | 117.9
67 | CC(C)c1nc(CN2CCN(Cc3ccccn3)CC2)cs1 | -4.826
68 | CC(C)n1nc(CNc2ncccn2)c2c1CN(C1CCOCC1)CC2.O=C(O)C(F)(F)F | 3.818
69 | CN(Cc1cc(C2CC2)[nH]n1)Cc1cc2ccc(F)cc2[nH]c1=O | -8.263

Row | Structure (SMILES) | Percent Effect [%]
70 | Cc1nc(CN(C)C2CCN(Cc3ccc4c(c3)CCC4)C2)no1 (stereo not given) | 94.75
71 | CC(CC#N)n1ccc(C(F)(F)F)n1 (stereo not given) | 86
72 | CN(Cc1nc(N)c2ccccc2n1)CC1CCCN1c1cccnn1 (stereo not given) | -0.6342
73 | CCNC(=O)[C@@H]1C[C@H](N)CN1C(=O)CCc1ccccc1Cl | -6.305
74 | CC(Cc1cccc(F)c1)C(=O)NS(=O)(=O)c1ccc2c(c1)OCCO2 (stereo not given) | -30.67
75 | CC(C)n1nc2c(cc1=O)CN(CC1CCCCO1)CC2 (stereo not given) | 3.458
76 | CN(C)CCC1CCCCN1Cc1cnc(-c2ccccn2)nc1 (stereo not given) | -28.12
77 | COc1cc(N2CCc3ncnc(-c4cnn(C)c4)c3CC2)ncn1 | -4.032
78 | N#Cc1cccc(-c2ncnn2CC2(O)CCCCC2)c1 | 2.299
79 | CC(C)(NS(C)(=O)=O)C(=O)NCCc1csc2ccccc12 | 9.786
80 | CN(C)S(=O)(=O)N1C[C@@H]2COC[C@]2(COc2ccccn2)C1.O=C(O)C(F)(F)F | 82.39
81 | CCC(=O)N1CCCC(c2nc(N(C)C)ncc2-c2ccc(F)cc2)C1 (stereo not given) | 103.1
82 | CC(C)c1nccn1C(C)C(=O)N1CCN(S(C)(=O)=O)CC1 (stereo not given) | 15.78
83 | CSc1ncccc1C(=O)Nc1ccc(Cn2ccccc2=O)cc1 | 85.69
84 | CC(C)C1CN(C(=O)Nc2cnn(CC(F)F)c2)CCO1 (stereo not given) | 14.22
85 | Cc1cc2c(=O)n3c(nc2s1)CCN(Cc1cnc(C)n1C)CC3.Cl | 108.4
86 | O=C(c1cc(-c2ccco2)nc2c(Cl)cccc12)N1CC[C@H]2CNC[C@H]21 | -4.812
87 | O=C(CCCNC(=O)C1CC1)Nc1cnn(-c2ccccc2Cl)c1 | 2.837
88 | c1ccc(SCCN2CCN(CCn3cncn3)CC2)cc1 | 8.727
89 | Cc1nc2n(n1)CC(NCCc1cccs1)CC2 (stereo not given) | 7.216
90 | CCc1nnsc1C(=O)N1CCCN(Cc2cnn(CC)c2)CC1 | -1.096
